We go through eight compounds from PubChem BioAssay (NCI).

Molecules are shown by their SMILES. About 83,000 compounds went through this panel and 20% of them were active in at least one assay; those are over-represented in the sample as a whole.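 Treatment: one concentration, 48 hours, 96-well format. Scoring: percent growth, with anything below 10 considered active.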 Values without a mark were called inactive. The source made the active and inactive calls.

Common to all, as to test: NCI-60 one-dose screen, 48 h (100 = growth as untreated, 0 = no growth, -100 = all killed)
What all share (settings): 10 µM unless noted

Assay [1] concerns DU-145 prostate.
Assay [2] has as its system K-562 leukemia.
In assay [3] the test system is MALME-3M melanoma.
The test system of assay [4] is MDA-MB-231 breast.
Assay [5] concerns RXF 393 renal.
Assay [6] concerns SF-268 CNS.
Assay [7] deals with SF-295 CNS.
The test system of assay [8] is SF-539 CNS.
In assay [9] the test system is UACC-257 melanoma.
For assay [10], the system named is M14 melanoma.
The subject of assay [11] is HCT-15 colon.
Assay [12] has as its system HT29 colon.
Assay [13] has as its system SNB-19 CNS.
The subject of assay [14] is U251 CNS.
Assay [15] has as its system PC-3 prostate.
The subject of assay [16] is SK-MEL-5 melanoma.
The test system of assay [17] is UACC-62 melanoma.
In assay [18] the test system is LOX IMVI melanoma.
The subject of assay [19] is SK-MEL-28 melanoma.

As to `COc1ccc2c(c1)c(/C(O)=C1\COC(=O)C1=O)cn2Cc1ccc(F)cc1`, the growth was 139% in assay [1]; 86.6% in assay [2]; 106% in [3]; 94.1% in [4]; 104% in [5]; 103% in assay [6]. Also, the growth in [7] is 93.3%; in assay [8], 102%; in [9] it was 95.8%; in assay [10] it was 116%; in [11], 87.8%; in assay [12], 115%. Besides, the growth in [13] is 100%; in assay [14] it was 101%; in assay [15] it was 89.7%; in [16] it was 97.9%; in [17], 88.9%; in assay [18], 100%. In assay [19], the growth is 105%.
Take `CN1CCN(Cc2ccc(NC(=O)c3cncc(C#Cc4cnc5ccc(Cl)nn45)c3)cc2C(F)(F)F)CC1`: the growth in assay [1] was 4.06% (active); in assay [2], 1.96% (active); in [3], -63.1% (active); in [4], -1.94% (active); in assay [5], -52.8% (active); in assay [6], -41.6% (active). The growth was 9.72% (active) in [7]; -62% (active) in [8]; 3.9% (active) in assay [9]; -56.7% (active) in assay [10]; 0.05% (active) in assay [11]; 2.68% (active) in assay [12]. For the same compound, the growth in assay [13] is 6.75% (active); in assay [14], 4.22% (active); in [15], -18.6% (active); in assay [16] it was -58.7% (active); in [17], -14.5% (active); in assay [19], -8.84% (active).
On to `C/C(=N\O)c1ccc(NC(=O)CSc2nnc(-c3cc(-c4ccc(S(C)(=O)=O)cc4)nc4ccccc34)n2-c2ccccc2)cc1`, for which the growth in [1] is 92.6%; in assay [2], 73.4%; in assay [3], 94.4%; in assay [4] it was 76.9%; in assay [5], 98.7%; in assay [6], 77.4%. The growth was 99.4% in [7]; 83.4% in assay [8]; 99.1% in [9]; 93% in assay [10]; 84.7% in [11]; 102% in [12]. The growth in assay [13] was 87.6%; in [14] it was 93.5%; in assay [15] it was 68.5%; in assay [16], 74.8%; in [17] it was 80.6%; in assay [18] it was 76.7%. Also, in assay [19], the growth was 102%.
Regarding `Cc1ccc2nc(/C(C#N)=C(/CCCO)NC(Cc3ccccc3)C(=O)OCc3ccccc3)[nH]c(=O)c2c1` (stereo not given), the growth in assay [1] is 98.4%; in [2], 119%; in [3] it was 126%; in [4], 113%; in assay [5], 127%; in assay [6], 102%. For the same compound, the growth was 98.7% in [7]; 65.1% in [8]; 121% in [9]; 98.4% in [10]; 117% in assay [11]; 130% in [12]. Moreover, the growth is 90.4% in assay [13]; 115% in [15]; 73.3% in assay [16]; 99.1% in [17]; 98.5% in [18]; 96.4% in assay [19].
With `COc1ccc(/C=C/c2ccc3ccccc3n2)c(OC)c1`, the growth was 91.2% in assay [1]; 19.8% in [2]; 50% in assay [3]; 58.9% in assay [4]; 90.7% in assay [5]; 98.7% in assay [6]. Besides, the growth in assay [7] was 60.2%; in [8], 83.3%; in assay [9] it was 84.8%; in assay [10] it was 45.3%; in assay [11] it was 56%; in [12] it was 55.6%. Besides, the growth in assay [13] is 83.2%; in [14], 83.1%; in [15], 66.1%; in assay [16], 78.3%; in [17], 65.8%; in [18] it was 59.6%. In addition, the growth in assay [19] was 81.7%.
For the compound `O=c1ccc(=O)n(-c2nc(-c3ccc([N+](=O)[O-])cc3)cs2)[nH]1`, the growth is 97.7% in [1]; 95.2% in assay [2]; 114% in assay [3]; 105% in assay [4]; 88.4% in [5]; 95% in assay [6]. Besides, the growth in [7] is 98.1%; in [8] it was 97.3%; in assay [9] it was 102%; in assay [10] it was 101%; in assay [11], 96%; in [12], 55.6%. The growth in [13] was 96.1%; in assay [14], 95.6%; in assay [15], 98.6%; in assay [16], 95.6%; in assay [17] it was 90.7%; in [18], 98.5%. In addition, in assay [19], the growth is 105%.
Take `COC(=O)C(Cc1ccccc1)NC(=O)c1ccc(NC(=O)c2[nH]c(C)c(Cl)c2Cl)c(OC(C)C)c1` (stereo not given): the growth in assay [1] is 77.6%; in assay [2], 42.1%; in assay [3] it was 71.4%; in [4], 66.3%; in assay [5], 128%; in assay [6], 86.4%. The growth in [7] is 87.5%; in assay [8], -17.9% (active); in [9] it was 101%; in [10], 51.3%; in [11] it was 40.5%; in [12] it was 58%. Besides, the growth in assay [13] is 42.8%; in [14], 22.3%; in assay [15], 11.4%; in assay [16], 97.7%; in assay [17], 90.6%; in [18], 34.1%. Moreover, in [19], the growth was 102%.
On to `Cc1cccc[n+]1C1c2ccccc2-c2ccccc21`, for which the growth in assay [1] is 110%; in assay [2], 86.6%; in [3], 99.3%; in assay [4], 98.5%; in assay [5], 102%; in [6], 94.4%. In addition, the growth in assay [7] is 99.1%; in assay [8], 92.7%; in [9] it was 90.3%; in assay [10], 93.7%; in [11] it was 109%; in assay [12] it was 79.2%. Moreover, the growth was 89.7% in [13]; 83.1% in assay [14]; 67.6% in assay [15]; 94.5% in [16]; 92.3% in [17]; 97.8% in assay [18]. Also, the growth in assay [19] is 102%.
